TLR4-MyD88 BLA – inhibitors of TLR4-MyD88 association in cells, primary screen, cell-based, HeLa CL3-4, BLA complementation, FRET ratio | Toll-like receptor 4 (Homo sapiens) + Myeloid differentiation primary response protein … | HeLa CL3-4 TLR4/MyD88 BLA complementation | inhibition, % at 8.4 µM | 0.18% of 200,000 active | AID 861, 2007; in the data active = inhibition above about 25%
NOD2-RIPK2 inh – NOD2-RIPK2 binding disruptors in cells, primary screen, fluorescence, CHO cells, BLA complementation; 0.38% of 360,000 active; Receptor-interacting serine/threonine-protein kinase 2 (Homo sapiens), O43353; CCF4 ratio; AID 624267, 2012; inhibition, % at 4.98 µM; in the data active = inhibition above about 21%
Target sequence (O43353 whole entry, looked up): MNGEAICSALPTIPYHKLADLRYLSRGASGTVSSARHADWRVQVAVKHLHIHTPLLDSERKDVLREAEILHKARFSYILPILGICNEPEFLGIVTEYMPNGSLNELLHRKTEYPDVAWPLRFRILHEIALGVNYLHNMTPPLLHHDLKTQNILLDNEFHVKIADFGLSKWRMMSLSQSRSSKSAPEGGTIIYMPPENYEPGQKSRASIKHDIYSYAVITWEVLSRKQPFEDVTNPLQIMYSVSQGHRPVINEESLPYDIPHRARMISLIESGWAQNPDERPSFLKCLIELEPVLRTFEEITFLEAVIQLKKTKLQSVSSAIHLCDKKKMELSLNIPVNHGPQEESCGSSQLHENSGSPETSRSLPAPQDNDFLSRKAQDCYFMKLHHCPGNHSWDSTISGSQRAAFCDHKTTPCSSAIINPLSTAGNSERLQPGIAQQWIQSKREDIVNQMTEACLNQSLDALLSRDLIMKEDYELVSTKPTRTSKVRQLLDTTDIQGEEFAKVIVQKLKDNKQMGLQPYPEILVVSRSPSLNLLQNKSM
HSF1 inhib – HSF1 inhibitors in luciferase reporter cells, primary screen, cell-based, NIH3T3, luminescence; NIH3T3-HGL HSE-luciferase, MG132-induced, luminescence 8 h; hits give low values; activity change, negative = inhibition, % at 7.5 µM (by protocol); 0.77% of 300,000 active; AID 2098, 2009;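 active = more than half of replicate wells show activity change below -50%, luminescence cut by over half; inconclusive = some wells, but at most half, below -50%; inactive = no replicate well below -50%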;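 note: luciferase reports HSF-1 transcriptional activity via heat shock element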
HSF1 activator – HSF-1 activators, primary screen, NIH3T3-HGL cells, MG132 stress, luminescence, single point | NIH3T3-HGL HSF-1 luciferase reporter, 8 h; 100% = twice DMSO control signal | activation, % at 9 µM | 1.7% of 300,000 active;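 active = mean replicate activation of at least 50% with a set share of replicates each reaching 50%; inconclusive = only one of those two conditions met; inactive = mean below 50% and too few replicates reaching it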
TLR9-MyD88 inh – inhibitors of TLR9-MyD88 association in cells, primary screen, cell-based, CHO, BLA complementation, fluorescence | Toll-like receptor 9 (Homo sapiens) + Myeloid differentiation primary response protein … | CCF4 FRET ratio | inhibition, % at 4.98 µM | 0.21% of 340,000 active | AID 504734, 2011;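 active = inhibition above the mean over all tested compounds plus 3 SD, cut at about 21% in these data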
NOD2-RIPK2 conf – NOD2-RIPK2 binding disruptors, retest, confirmation, fluorescence, CHO cells, BLA complementation, triplicate; shares compounds with NOD2-RIPK2 inh; CCF4 FRET; inhibition, % at 4.98 µM; 70% of 1,200 active;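 active = mean inhibition across replicates above a set limit taken from the earlier primary screen, cut at about 21% in these data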
NOD2 BLA counter – NOD2-RIPK2 counterscreen BLA reporter activity | CHO BLA reporter, CCF4 FRET ratio | shares compounds with NOD2-RIPK2 inh | 57% of 1,200 active | inhibition, % at 4.98 µM | AID 624371;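 active = mean inhibition above the low-control mean inhibition plus three low-control SD, cut at about 11% in these data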
Each line names hits and unclear results; the compound was inactive in the other large screens (follow-up assays come after a bar, where shown). This is a sample that favours compounds with a hit; in the whole collection about 2.4% have one here.

N#CC1=C(N)Oc2c(c(=O)sc3ccccc23)C1c1cccnc1 (configuration not stated)	NOD2-RIPK2 inh 22 | NOD2-RIPK2 conf inactive | NOD2 BLA counter inactive
CC(=O)OC1C(=O)OCC23CCC4(C)OC4C2OC2CC(OC(=O)C=CC=CC(=O)OCCC1C)C3(C)C21CO1 (configuration not stated)	NOD2-RIPK2 inh 31, HSF1 inhib 92, HSF1 activator 92 (no result: TLR4-MyD88 BLA) | NOD2-RIPK2 conf 25 | NOD2 BLA counter inactive
COc1ccc(CC2NCC(O)C2OC(C)=O)cc1 (configuration not stated)	NOD2-RIPK2 inh 35 (no result: TLR4-MyD88 BLA, HSF1 inhib, HSF1 activator) | NOD2-RIPK2 conf 32 | NOD2 BLA counter inactive
CCN(CC)c1ccc(/C=C/[N+](=O)[O-])cc1	NOD2-RIPK2 inh 44, HSF1 activator inconclusive | NOD2-RIPK2 conf 54 | NOD2 BLA counter 28
CCOC(=O)[C@]12Cc3cc(OC)ccc3[C@H]1N(C1CCCCC1)C(=O)c1cc(OC)ccc12	NOD2-RIPK2 inh 40 (no result: TLR4-MyD88 BLA, HSF1 inhib, HSF1 activator, TLR9-MyD88 inh) | NOD2-RIPK2 conf 26 | NOD2 BLA counter inactive
Cc1ccc(C)c(NC(=O)CCNC(=O)N2C[C@H]3C[C@@H](C2)c2cccc(=O)n2C3)c1	none (no result: TLR4-MyD88 BLA)
CCCCc1cc(=O)oc2cc(OCC(=O)N3C[C@H]4C[C@@H](C3)c3cccc(=O)n3C4)c(Cl)cc12	none (no result: TLR4-MyD88 BLA)
CCOP(=O)(CCP(=O)(OCC)OCC)OCC.C[CH2][Sn]([Cl])([Cl])[CH2]C	NOD2-RIPK2 inh 25 (no result: TLR4-MyD88 BLA, HSF1 inhib, HSF1 activator) | NOD2-RIPK2 conf 51 | NOD2 BLA counter inactive
N#CC1c2ccccc2-n2nncc2CN1S(=O)(=O)c1cc(Cl)cc(Cl)c1 (configuration not stated)	none (no result: TLR4-MyD88 BLA, HSF1 inhib, HSF1 activator)
Clc1ccc(C(c2ccccc2)c2ncc[nH]2)cc1 (configuration not stated)	none
O=C(Nc1nc(-c2ccccc2)c(-c2ccccc2)s1)c1ccc(S(=O)(=O)N(CCCl)CCCl)cc1	none
ClCCN(CCCl)c1ccc(C=Cc2ccncn2)cc1	NOD2-RIPK2 inh 63 (no result: TLR4-MyD88 BLA, HSF1 inhib, HSF1 activator, TLR9-MyD88 inh) | NOD2-RIPK2 conf 47 | NOD2 BLA counter 60
S=C1NC2(CCCCC2)NC12CCCCC2	none (no result: TLR4-MyD88 BLA)
COC(=O)C1=C(c2cccc(C#N)c2)C[C@@H]2CC[C@H]1N2C(=O)NCc1ccco1	none (no result: TLR4-MyD88 BLA, HSF1 inhib, HSF1 activator)
CN(C)CCc1nc2ccccc2c(=O)n1-c1ccccc1	HSF1 activator 81 (no result: NOD2-RIPK2 inh, TLR9-MyD88 inh)
COC(=O)C1=C(c2ccc(C(C)=O)cc2)C[C@@H]2CC[C@H]1N2C(=O)NCc1ccco1	none (no result: TLR4-MyD88 BLA, HSF1 inhib, HSF1 activator)
C/C1=C\[C@@H](C)C/C=C/[C@H]2[C@@H]3O[C@]3(C)[C@@H](C)[C@H]3[C@H](Cc4c[nH]c5ccccc45)NC(=O)[C@]32C(=O)/C=C/C(=O)[C@@H]1O	HSF1 activator 111
O=[N+]([O-])c1c(Cl)c(Cl)c(Cl)c(Cl)c1Cl	none (no result: TLR4-MyD88 BLA, HSF1 inhib, HSF1 activator)
Oc1ccccc1-[n+]1c(-c2ccccc2)cc(-c2ccccc2)c(O)c1-c1ccccc1	none (no result: TLR4-MyD88 BLA)
COc1ccc(CC(=O)N2CCN(C)CC2)cc1	none
CC(=O)OC1(C)CC(C)C(=O)C(C(O)CC2CC(=O)NC(=O)C2)C1 (configuration not stated)	NOD2-RIPK2 inh 28 (no result: TLR4-MyD88 BLA, HSF1 inhib, HSF1 activator) | NOD2-RIPK2 conf 23 | NOD2 BLA counter inactive
C=CCCC1(C(C)C)C(=O)NC(=S)NC1=O	none (no result: TLR4-MyD88 BLA, HSF1 inhib, HSF1 activator)
CCn1c(O)c(C=NCCN2CCOCC2)c(=O)n(CC)c1=S	none (no result: TLR4-MyD88 BLA)
CCOC(=O)[C@]12Cc3cc(C)ccc3[C@H]1N(CCC(=O)OC)C(=O)c1cc(OC)ccc12	none (no result: TLR4-MyD88 BLA, HSF1 inhib, HSF1 activator, TLR9-MyD88 inh)
COC(=O)C12OCC34C(CC5C(C)=C(O)C(=O)CC5(C)C3C(O)C1O)OC(=O)C(OC(=O)/C=C(\C)C(C)C)C24 (configuration not stated)	NOD2-RIPK2 inh 29 (no result: TLR4-MyD88 BLA, HSF1 inhib, HSF1 activator) | NOD2-RIPK2 conf 24 | NOD2 BLA counter inactive
COc1ccc(-n2c(/C=C/c3ccc(O)c(OC)c3)nc3ccccc3c2=O)cc1	none (no result: TLR4-MyD88 BLA)
COc1cc(/C=C/[N+](=O)[O-])ccc1O	NOD2-RIPK2 inh 42, HSF1 activator 274 | NOD2-RIPK2 conf 44 | NOD2 BLA counter inactive
CC(O)C1C=CC=CC(=O)OC2CC3OC4C5OC5(C)CCC4(COC(=O)C4OC4(C)C(O)CO1)C2(C)C31CO1 (configuration not stated)	NOD2-RIPK2 inh 29, HSF1 inhib 91, HSF1 activator 91 (no result: TLR4-MyD88 BLA) | NOD2-RIPK2 conf 21 | NOD2 BLA counter inactive
CC1=CC2OC3CC4OC(=O)C=CC=CC(=O)OCCC(C)C(O)C(=O)OCC2(CC1O)C4(C)C31CO1 (configuration not stated)	NOD2-RIPK2 inh 29, HSF1 inhib 92, HSF1 activator 92 (no result: TLR4-MyD88 BLA) | NOD2-RIPK2 conf 28 | NOD2 BLA counter inactive
CC(=O)OC1C(O)C(C)OC(OC2C(OC(=O)C3CCC4C(C3)OC3(CC(OC(=O)/C=C/c5ccccc5)C(C)CO3)C43CO3)OC(C)C(O)C2OC(C)=O)C1O (configuration not stated)	NOD2-RIPK2 inh 23 (no result: TLR4-MyD88 BLA, HSF1 inhib, HSF1 activator) | NOD2-RIPK2 conf 28 | NOD2 BLA counter inactive

Source: PubChem
